Reference: PubChem BioAssay (Tox21)
Several values for one entry are separate records, joined by “and”; a condition that tells them apart may be missing. Equal entries are not always repeated. More than one record can exist for a structure, and the calls need not agree. Activity calls are given as the source filed them. Entries that show only a call come without a potency. Unless noted, the call rests on the fitted dose curve; in most records, active means well fitted curve in the direction sought with a large enough effect in the repeat runs; inconclusive means weak or mixed curves; inactive means no such curve, though single readings can be large; an effect the other way counts as inactive or inconclusive.

Legend:
[1] = qHTS assay to identify small molecule antagonists of the thyroid receptor (TR) signaling pathway - cell viability counter screen (AID 743064); further: nearly all actives have a fitted effect of over 50% in size; further: potency means the concentration at half of the fitted maximal effect
Summary of the method: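 GH3.TRE-Luc rat pituitary cells carrying a TRE-luciferase reporter were treated with compound plus 1 nM T3 (final) for 23.5 h at 37 °C. Viability was then read in the same wells by CellTiter-Fluor fluorescence after a further 30 min.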

[2] = test system: thyroid hormone receptor (rat, GH3 cells); experiment: qHTS assay to identify small molecule agonists of the thyroid receptor (TR) signaling pathway (AID 743066; calls by dose curve; further: potency means the concentration at half of the fitted maximal effect)
[3] = qHTS assay to identify small molecule antagonists of the estrogen receptor alpha (ER-alpha) signaling pathway - cell viability counter screen (AID 743074; calls by dose curve;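 further: HEK293 cells carrying ER-alpha-UAS-bla reporter stimulated with 17beta-estradiol; nearly all actives have a fitted effect of over 45% in size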; further: potency means the concentration at half of the fitted maximal effect)
[4] = molecular target: Estrogen receptor (Homo sapiens) (UniProt P03372); experiment: qHTS assay to identify small molecule agonists of the estrogen receptor alpha (ER-alpha) signaling pathway (AID 743075; calls by dose curve;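 further: HEK293 GripTite cells with ER-alpha and UAS-driven beta-lactamase reporter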; further: potency means the concentration at half of the fitted maximal effect)
[5] = molecular target: Estrogen receptor (Homo sapiens) (UniProt P03372); experiment: qHTS assay to identify small molecule agonists of the estrogen receptor alpha (ER-alpha) signaling pathway using the BG1 cell line (AID 743079); further: nearly all actives have a fitted effect of over 20% in size; further: potency means the concentration at half of the fitted maximal effect
[6] = qHTS assay to identify small molecule antagonists of the estrogen receptor alpha (ER-alpha) signaling pathway using the BG1 cell line (AID 743080; calls by dose curve;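 further: BG1 cells stimulated with 17beta-estradiol alongside compound; nearly all actives have a fitted effect of over 25% in size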; further: potency means the concentration at half of the fitted maximal effect)
Summary of the method: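 Luciferase inhibition measured with ONE-Glo after 30 min at RT in BG1Luc4E2 cells given test compounds and 17beta-estradiol for 21.5 h at 37 C; CellTiter-Fluor viability read in the same wells beforehand.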

[7] = qHTS assay to identify small molecule antagonists of the estrogen receptor alpha (ER-alpha) signaling pathway using the BG1 cell line - cell viability counter screen (AID 743081);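 further: compound given together with 17beta-estradiol as the ER stimulus; nearly all actives have a fitted effect of over 45% in size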; further: potency means the concentration at half of the fitted maximal effect
Aromatase (Homo sapiens) = Aromatase (Homo sapiens) (UniProt P11511); experiment: qHTS assay to identify aromatase inhibitors (AID 743083); further: nearly all actives have a fitted effect of over 55% in size; further: potency means the concentration at half of the fitted maximal effect
[8] = molecular target: Estrogen receptor (Homo sapiens) (UniProt P03372); experiment: qHTS assay to identify small molecule antagonists of the estrogen receptor alpha (ER-alpha) signaling pathway (AID 743069; active means well fitted curve in the direction sought with a large enough effect in the signal ratio in the repeat runs, not every such curve was filed as active; inconclusive means weak or mixed curves, or effect the other way; inactive means no such curve, though single readings can be large or run the other way; the % refers to the signal ratio; further: potency means the concentration at half of the fitted maximal effect)
Summary of the method: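 Antagonist mode: compounds in DMSO were co-added with 17beta-estradiol to ER-alpha-bla HEK293 cells (2% charcoal-stripped serum) and left 18 h at 37C. Reporter inhibition was measured as FRET fluorescence after 2 h LiveBLAzer substrate at room temperature.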

[9] = qHTS assay to identify small molecule antagonists of the thyroid receptor (TR) signaling pathway (AID 743065); further: series mostly up to about 70 µM; nearly all actives have a fitted effect of over 55% in size
Summary of the method: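 Antagonism measured as loss of luciferase signal in GH3 cells stably carrying a TRE-luciferase reporter, co-treated with compound and T3 (1 nM final) for 23.5 h at 37 C. Viability was read in the same well by CellTiter-Fluor.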

Chain of Estrogen receptor (Homo sapiens) (P03372 whole entry, looked up): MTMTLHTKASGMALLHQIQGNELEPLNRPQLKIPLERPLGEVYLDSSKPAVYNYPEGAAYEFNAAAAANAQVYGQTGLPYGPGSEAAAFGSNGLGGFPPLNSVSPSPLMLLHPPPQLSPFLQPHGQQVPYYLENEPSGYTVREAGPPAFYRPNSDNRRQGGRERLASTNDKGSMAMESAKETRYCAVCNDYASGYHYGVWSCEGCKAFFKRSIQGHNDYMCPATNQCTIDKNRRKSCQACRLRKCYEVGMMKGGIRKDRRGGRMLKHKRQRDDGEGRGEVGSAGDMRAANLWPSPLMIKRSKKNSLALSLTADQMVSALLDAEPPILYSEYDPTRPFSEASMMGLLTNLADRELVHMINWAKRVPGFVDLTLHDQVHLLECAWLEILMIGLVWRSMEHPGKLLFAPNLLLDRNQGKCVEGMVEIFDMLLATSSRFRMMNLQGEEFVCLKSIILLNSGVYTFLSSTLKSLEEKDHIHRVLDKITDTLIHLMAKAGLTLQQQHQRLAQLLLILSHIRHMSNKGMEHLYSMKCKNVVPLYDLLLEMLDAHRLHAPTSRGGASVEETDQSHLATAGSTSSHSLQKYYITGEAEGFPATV
Chain of Aromatase (Homo sapiens) (P11511 whole entry, looked up): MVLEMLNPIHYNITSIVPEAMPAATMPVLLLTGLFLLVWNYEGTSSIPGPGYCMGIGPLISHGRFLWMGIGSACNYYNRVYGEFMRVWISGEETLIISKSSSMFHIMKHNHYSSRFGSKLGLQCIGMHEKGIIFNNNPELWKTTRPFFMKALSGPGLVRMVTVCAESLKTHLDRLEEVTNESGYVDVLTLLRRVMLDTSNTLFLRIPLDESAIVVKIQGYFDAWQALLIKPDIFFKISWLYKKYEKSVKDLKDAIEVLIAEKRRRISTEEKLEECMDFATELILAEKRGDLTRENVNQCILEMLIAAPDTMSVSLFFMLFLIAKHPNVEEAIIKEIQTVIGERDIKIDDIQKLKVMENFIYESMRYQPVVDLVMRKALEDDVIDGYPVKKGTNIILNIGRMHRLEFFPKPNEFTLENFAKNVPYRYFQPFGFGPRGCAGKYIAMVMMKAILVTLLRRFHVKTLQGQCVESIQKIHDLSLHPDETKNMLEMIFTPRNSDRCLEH

Compound | Potency [1] | Potency [2] | Potency [3] | Potency [4] | Potency [5] | Potency [6] | Potency [7] | Potency (Aromatase (Homo sapiens)) | Potency [8] | Potency [9]
c1ccc2cc3c(ccc4ccccc43)cc2c1 | inactive | inactive | inactive | 55.1 µM [activator] (active) and inactive | 54.6 µM (active) and 48.6 µM (active) | inactive | inactive | inactive | – | –
Cc1c(O)cccc1C(=O)N[C@@H](CSc1ccccc1)[C@H](O)CN1C[C@H]2CCCC[C@H]2C[C@H]1C(=O)NC(C)(C)C | 5.31 µM (active) and 2.11 µM (active) | inactive | 53.5 µM (active) | – | – | – | 18.8 µM (active) and 26.6 µM (active) | 26.6 µM (active) and 23.7 µM (active) | – | –
CC[C@H]1CN2CCc3cc(OC)c(OC)cc3[C@@H]2C[C@@H]1C[C@H]1NCCc2cc(OC)c(OC)cc21 | 84.1 nM (active) and 97.2 nM (active) | inactive | inactive | – | – | – | 9.72 µM (active) | 237 nM (active) and 244 nM (active) | – | –
CN1C(=O)c2ccc([N+](=O)[O-])cc2C1=O | inactive | inactive | – | inactive | inactive | inactive | inactive | inactive | inactive | –
O=c1n(CC2CO2)c(=O)n(CC2CO2)c(=O)n1CC1CO1 (stereo unspecified) | 12.1 µM (active) and 27.3 µM (active) | inactive | inactive | inactive | inactive | – | inactive | inactive and 48.3 µM (active) | – | –
c1ccc2c(c1)CCCC2C1=NCCN1 (stereo unspecified) | inactive | inactive | inactive | inactive | inactive | inactive | inactive | inactive | inactive | –
CC(C)(C)NC(=O)[C@@H]1CN(Cc2cccnc2)CCN1C[C@@H](O)C[C@@H](Cc1ccccc1)C(=O)N[C@H]1c2ccccc2C[C@H]1O | inactive | inactive | inactive | – | – | – | inactive | 29.8 µM (active) and inactive | – | –
CN(C)c1ccc2nc3ccc(=[N+](C)C)cc-3sc2c1 | 15 µM (active) and 26.2 µM (active) and 54.5 µM (active) | inactive | inactive | – | – | – | 18.8 µM (active) and 23.4 µM (active) and 54.5 µM (active) | – | inactive | –
CCCCC/C=C/CC1CC(=O)OC1=O (stereo unspecified) | inactive | inactive | inactive | inactive | inactive | inactive | inactive | inactive | inactive | –
CC1=CC(=O)c2ccccc2C1=O | 13.7 µM (active) | inactive | inactive | – | – | 29.8 µM (active) | inactive | inactive and 19.3 µM (active) | – | –
O=S(=O)(O)c1ccc2nc(-c3ccccc3)[nH]c2c1 | inactive | inactive | – | – | – | – | inactive | inactive | – | –
CCOc1ccc2c(c1)C(C)=CC(C)(C)N2 | inactive | inactive | inactive | inactive | inactive | inactive | inactive | inactive | inactive | –
O=C1CC2(CCCC2)CC(=O)N1CCCCN1CCN(c2ncccn2)CC1 | inactive | inactive | inactive | – | – | – | inactive | – | – | –
CC(=O)N[C@@H](CS)C(=O)O | inactive | inactive | inactive | inactive | inactive | inactive | inactive | inactive | inactive | –
COc1nc(C)nc(Cl)c1NC1=NCCN1 | inactive | inactive | inactive | inactive | inactive | inactive | – | inactive | inactive | –
CCn1c2ccccc2c2cc(N)ccc21 | inactive | inactive | inactive | 48.5 µM [inconclusive] (active) and inactive | inactive | inactive | inactive | inactive | inactive | –
COC(=O)c1cccc(C(=O)OC)c1 | inactive | inactive | inactive | inactive | inactive | inactive | inactive | inactive | inactive | –
Cc1cccc([N+](=O)[O-])c1C(=O)O | inactive | inactive | inactive | inactive | inactive | inactive | inactive | inactive | inactive | –
O=C1Nc2ccccc2C1(c1ccc(O)cc1)c1ccc(O)cc1 | 54.5 µM (active) | inactive | inactive | inactive | – | – | 0.969 µM (active) | inactive | 49 µM [inconclusive] (active) | –
CCN1CCCC1CNC(=O)c1cc(S(=O)(=O)CC)c(N)cc1OC (stereo unspecified) | inactive | inactive | – | inactive | inactive | inactive | – | inactive | inactive | –
CCCN[C@H]1CCc2nc(N)sc2C1 | inactive | inactive | inactive | – | – | – | inactive | inactive | – | –
O=C(O)CCc1ccccc1 | inactive | inactive | inactive | – | – | – | inactive | – | – | –

Compound | Potency [1] | Potency [2] | Potency [3] | Potency [4] | Potency [5] | Potency [6] | Potency [7] | Potency (Aromatase (Homo sapiens)) | Potency [8] | Potency [9]
CCn1cc(C(=O)O)c(=O)c2cc(F)c(N3CCNC(C)C3)c(F)c21 (stereo unspecified) | inactive | inactive | inactive | inactive | inactive | inactive | inactive | inactive | inactive | –
CCCC(=O)c1ccccc1 | inactive | inactive | inactive | – | – | – | inactive | inactive | – | –
CCC(CO)(CO)COCC(CC)(CO)CO | inactive | inactive | – | – | – | – | inactive | inactive | – | –
CC(C)(C)c1cc(C(C)(C)C)c(O)c(C(C)(C)C)c1 | 27.3 µM (active) | 9.69 µM (active) | inactive | inactive | inactive | inactive | inactive | – | – | –
c1cc(C(c2ccc(OCC3CO3)cc2)C(c2ccc(OCC3CO3)cc2)c2ccc(OCC3CO3)cc2)ccc1OCC1CO1 (stereo unspecified) | 48.5 µM (active) | inactive | inactive | inactive | 20.1 µM (active) and 21.7 µM (active) | – | inactive | inactive | inactive | –
CC(=O)C1=C(C)[C@@H]2C[C@@]3(C1)[C@H](C)CC[C@H]3C2(C)C | 63.9 µM (active) and inactive | inactive | inactive | inactive | inactive | inactive | inactive | inactive | inactive | –
O=C(OCc1ccccc1)c1ccc(O)cc1 | inactive | inactive | inactive | 54.9 µM [inconclusive] (active) | 10.6 µM (active) and 12.2 µM (active) | – | inactive | inactive | inactive | –
CC(C)CCOC(=O)c1ccc(N(C)C)cc1 | inactive | inactive | inactive | inactive | 11.9 µM (active) | – | inactive | inactive | inactive | –
c1cnc2cc3c(cc2n1)C1CNCC3C1 | inactive | inactive | inactive | inactive | inactive | inactive | inactive | inactive | inactive | –
O=C(O)CP(=O)(O)O | inactive | inactive | inactive | inactive | inactive | inactive | inactive | inactive | inactive | –
CCC(C)(C)C(=O)O[C@H]1C[C@@H](C)C=C2C=C[C@H](C)[C@H](CC[C@@H]3C[C@@H](O)CC(=O)O3)[C@H]21 | inactive | inactive | inactive | inactive | 12.7 µM (active) and inactive | – | inactive | inactive | inactive | –
CN(C)c1ccc(C(=C2C=CC(=[N+](C)C)C=C2)c2ccccc2)cc1 | 7.5 µM (active) and 68.6 nM (active) | inactive | 1.1 µM (active) | – | – | – | inactive and 9.69 µM (active) | 243 nM (active) | – | –
Nc1cc(S(=O)(=O)O)cc2cc(S(=O)(=O)O)cc(O)c12 | inactive | – | inactive | – | – | – | inactive | inactive | – | –
Nc1ccc2cc3ccccc3cc2c1 | – | inactive | – | – | 9.86 µM (active) and 24.3 µM (active) | – | inactive | inactive | – | –
O=C1OC2(c3ccc(O)cc3Oc3cc(O)ccc32)c2ccccc21 | – | inactive | inactive | inactive | inactive and 23.7 µM (active) | inactive | – | inactive | – | inactive
CCN(CC)c1ccc2c(C)cc(=O)oc2c1 | – | inactive | 49.4 µM (active) and inactive | – | inactive | inactive | – | inactive | – | –
CCC[C@H](N[C@@H](C)C(=O)N1[C@H](C(=O)O)C[C@@H]2CCCC[C@@H]21)C(=O)OCC | – | inactive | inactive | inactive | inactive | inactive | – | inactive | inactive | –
CC(=O)Nc1ccc(C(=O)CCl)cc1 | inactive and 8.63 µM (active) | – | inactive | – | – | – | inactive | inactive | – | –
CCCOC(=O)c1cc(O)c(O)c(O)c1 | – | inactive | inactive | 9.52 µM [inconclusive] (active) and 19.4 µM [inconclusive] (active) and 61.6 µM [inconclusive] (active) | 26.6 µM (active) and inactive | inactive | inactive | inactive | – | inactive
COC(c1ccccc1)(c1ccccc1)[C@H](Oc1nc(C)cc(C)n1)C(=O)O | – | inactive | inactive | – | – | – | – | inactive | – | inactive
NC12CC3CC(CC(C3)C1)C2 | – | inactive | inactive | – | – | – | inactive | inactive | – | –
COC(=O)[C@H]1[C@H]2C[C@@H]3c4[nH]c5cc(OC)ccc5c4CCN3C[C@H]2C[C@@H](OC(=O)c2cc(OC)c(OC)c(OC)c2)[C@@H]1OC | 11.9 µM (active) and 24.3 µM (active) | – | inactive | – | – | – | inactive | 16.8 µM (active) and 27.3 µM (active) and 56 µM (active) | – | –
